Measurements taken from PubChem BioAssay (EPA / NIEHS).
Results filed as inconclusive are left out. Active and inactive are the calls of the source. The calls were made as follows, unless noted: active = hit-call score of the fitted dose curve at least 0.9, where 1 is the maximum; inactive = score below 0.9.

What was measured:
[1] = target: CCAAT/enhancer-binding protein beta (Homo sapiens) (UniProt P17676); experiment: ATG_C_EBP_CIS: Attagene CIS-FACTORIAL HepG2 Assay for human CCAAT/Enhancer Binding Protein (C/EBP) beta (AID 2282927); settings: HepG2 Attagene cis-factorial transcription factor reporter; actives raise or lower the signal
Sequence of CCAAT/enhancer-binding protein beta (Homo sapiens) (P17676 whole entry, looked up): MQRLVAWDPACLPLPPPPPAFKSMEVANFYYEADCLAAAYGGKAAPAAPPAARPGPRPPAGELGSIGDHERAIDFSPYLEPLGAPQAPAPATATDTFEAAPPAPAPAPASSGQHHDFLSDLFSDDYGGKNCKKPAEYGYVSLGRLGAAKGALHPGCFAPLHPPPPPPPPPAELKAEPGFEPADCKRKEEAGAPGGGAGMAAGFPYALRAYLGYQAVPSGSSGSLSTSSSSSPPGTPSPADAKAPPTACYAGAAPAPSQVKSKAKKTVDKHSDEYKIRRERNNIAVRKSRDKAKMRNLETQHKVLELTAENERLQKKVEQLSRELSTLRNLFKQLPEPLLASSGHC
In short: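 Transiently transfected HepG2 (MRTU library, endogenous TF-driven promoters); 24 h dosing; total RNA → oligo(dT) RT → PCR → 6-FAM primer extension → HpaI digest → CE; fit bidirectionally vs DMSO.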

[2] = ATG_CMV_CIS: Attagene CIS-FACTORIAL HepG2 Assay for human CMV (Internal Marker) (AID 2282928); settings: HepG2 CMV promoter reporter, transcription factor profiling; actives raise or lower the signal;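 also: endpoint acts as a background internal control marker rather than a target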
In short: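 Cell system: HepG2, transiently transfected multiple reporter units under cis promoters. Exposure: 24 h. Detection: RT-PCR, FAM labeling, HpaI digestion, capillary electrophoresis. Analysis: bidirectional, DMSO baseline.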

[3] = target: Aryl hydrocarbon receptor (Homo sapiens) (UniProt P35869); experiment: ATG_Ahr_CIS: Attagene CIS-FACTORIAL HepG2 Assay for human Aryl Hydrocarbon Receptor (Ahr) (AID 2282930); settings: HepG2 AhR cis-factorial reporter transcription; actives raise or lower the signal
Sequence of Aryl hydrocarbon receptor (Homo sapiens) (P35869 whole entry, looked up): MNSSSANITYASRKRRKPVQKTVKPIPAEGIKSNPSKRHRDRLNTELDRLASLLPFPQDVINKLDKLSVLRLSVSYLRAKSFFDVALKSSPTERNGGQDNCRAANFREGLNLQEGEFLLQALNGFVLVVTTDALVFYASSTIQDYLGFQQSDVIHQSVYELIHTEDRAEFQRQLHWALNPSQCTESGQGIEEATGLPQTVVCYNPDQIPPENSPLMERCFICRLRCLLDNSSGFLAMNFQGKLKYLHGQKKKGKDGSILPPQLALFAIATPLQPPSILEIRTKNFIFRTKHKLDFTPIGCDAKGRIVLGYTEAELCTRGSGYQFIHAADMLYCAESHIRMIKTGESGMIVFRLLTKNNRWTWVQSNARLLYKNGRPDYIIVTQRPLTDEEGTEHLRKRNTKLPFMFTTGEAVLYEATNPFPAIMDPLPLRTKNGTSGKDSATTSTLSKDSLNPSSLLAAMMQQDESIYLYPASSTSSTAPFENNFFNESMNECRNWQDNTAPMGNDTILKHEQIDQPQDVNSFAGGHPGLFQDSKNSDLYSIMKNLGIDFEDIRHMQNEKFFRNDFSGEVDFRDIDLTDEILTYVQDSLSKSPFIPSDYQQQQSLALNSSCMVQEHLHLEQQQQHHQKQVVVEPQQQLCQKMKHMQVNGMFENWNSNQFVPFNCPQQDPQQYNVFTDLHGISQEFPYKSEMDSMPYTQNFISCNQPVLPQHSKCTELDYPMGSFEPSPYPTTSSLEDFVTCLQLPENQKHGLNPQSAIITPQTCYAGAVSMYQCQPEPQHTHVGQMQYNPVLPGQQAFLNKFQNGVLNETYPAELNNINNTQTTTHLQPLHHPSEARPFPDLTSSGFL
In short: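 Read-out: reporter mRNA quantified by RT-PCR with fluorescent primer extension and capillary electrophoresis. Human HepG2 liver cells carried transfected cis-promoter reporter units and were exposed to chemical for 24 h; gain or loss fitted relative to DMSO.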

[4] = ATG_EGR_CIS: Attagene CIS-FACTORIAL HepG2 Assay for human Early Growth Response 1 (EGR1) (AID 2282938); settings: HepG2 Attagene CIS-FACTORIAL EGR reporter mRNA; actives raise or lower the signal
In short: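 HepG2 cells transiently transfected with cis-element-driven multiplexed reporter units, dosed for 24 h. EGR1-element reporter mRNA quantified by RT-PCR, 6-FAM labelling, HpaI digestion and capillary electrophoresis; bidirectional fit versus DMSO.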

[5] = ATG_GLI_CIS: Attagene CIS-FACTORIAL HepG2 Assay for human Zinc Finger Protein GLI1 (AID 2282945); settings: HepG2, Attagene cis-factorial reporter mRNA, GLI element; actives raise or lower the signal
In short: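 Transiently transfected HepG2 cells report endogenous transcription factor activity via cis-element-driven reporter units. After 24 h compound exposure, reporter mRNA was measured by RT-PCR with capillary electrophoresis; bidirectional fitting against DMSO baseline.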

[6] = ATG_ISRE_CIS: Attagene CIS-FACTORIAL HepG2 Assay for human Interferon Regulatory Factor 1 (IRF1) binding to an Interferon-Stimulated Response Element (ISRE) (AID 2282948); settings: HepG2 ISRE cis-reporter (Attagene), mRNA transcription readout; actives raise or lower the signal
In short: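 Quantitation relies on labelled RT-PCR fragments separated by capillary electrophoresis. Human HepG2 cells bearing cis-promoter reporter constructs were treated 24 h; DMSO served as baseline for bidirectional fitting.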

[7] = ATG_M_06_CIS: Attagene CIS-FACTORIAL HepG2 Assay for M06 Transcription Factor (Internal Marker) (AID 2282950); settings: HepG2 Attagene CIS-FACTORIAL M06 internal marker reporter; actives raise or lower the signal
In short: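 Fluorescence-labelled RT-PCR products from cis-promoter reporter units, cut with HpaI and resolved by capillary electrophoresis, give the signal. Cells are human HepG2, dosed for 24 h. Serves as background control, fitted relative to DMSO.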

[8] = target: Hypoxia-inducible factor 1-alpha (Homo sapiens) (UniProt Q16665); experiment: ATG_HIF1a_CIS: Attagene CIS-FACTORIAL HepG2 Assay for human Hypoxia Inducible Factor 1 (HIF1A) (AID 2282951); settings: HepG2 Attagene cis-factorial HIF1a reporter transcription; actives raise or lower the signal
Sequence of Hypoxia-inducible factor 1-alpha (Homo sapiens) (Q16665 whole entry, looked up): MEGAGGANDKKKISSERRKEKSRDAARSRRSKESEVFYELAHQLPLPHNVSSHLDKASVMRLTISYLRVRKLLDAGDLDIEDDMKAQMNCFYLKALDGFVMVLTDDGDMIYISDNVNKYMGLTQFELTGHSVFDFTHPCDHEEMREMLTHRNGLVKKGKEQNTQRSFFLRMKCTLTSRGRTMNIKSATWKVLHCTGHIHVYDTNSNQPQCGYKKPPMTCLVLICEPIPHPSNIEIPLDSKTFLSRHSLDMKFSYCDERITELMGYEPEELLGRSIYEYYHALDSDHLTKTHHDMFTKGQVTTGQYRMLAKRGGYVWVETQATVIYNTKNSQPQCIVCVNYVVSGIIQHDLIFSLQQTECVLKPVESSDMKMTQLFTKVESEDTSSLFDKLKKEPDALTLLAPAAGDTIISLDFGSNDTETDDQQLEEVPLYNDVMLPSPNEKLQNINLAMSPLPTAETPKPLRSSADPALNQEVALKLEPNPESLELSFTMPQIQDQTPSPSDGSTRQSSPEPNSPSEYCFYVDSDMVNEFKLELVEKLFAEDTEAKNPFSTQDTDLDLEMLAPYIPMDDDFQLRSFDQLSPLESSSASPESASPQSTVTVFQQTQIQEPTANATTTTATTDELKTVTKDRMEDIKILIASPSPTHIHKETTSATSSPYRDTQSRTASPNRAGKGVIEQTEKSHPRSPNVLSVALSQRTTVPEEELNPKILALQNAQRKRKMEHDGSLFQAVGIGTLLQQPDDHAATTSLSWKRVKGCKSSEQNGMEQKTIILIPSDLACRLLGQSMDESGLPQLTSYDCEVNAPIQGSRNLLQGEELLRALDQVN
In short: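 HepG2 cells transiently transfected with multiple cis-regulated reporter transcription units measure endogenous transcription factor activity. After 24 h exposure, reporter mRNA is quantified by RT-PCR with 6-FAM labelling, HpaI digestion and capillary electrophoresis. Bidirectional fitting against DMSO.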

[9] = target: Heat shock factor protein 1 (Homo sapiens) (UniProt Q00613); experiment: ATG_HSE_CIS: Attagene CIS-FACTORIAL HepG2 Assay for human Heat Shock Transcription Factor 1 (HSE) (AID 2282953); settings: HepG2 HSE cis-reporter, Attagene RNA transcription; actives raise or lower the signal
Sequence of Heat shock factor protein 1 (Homo sapiens) (Q00613 whole entry, looked up): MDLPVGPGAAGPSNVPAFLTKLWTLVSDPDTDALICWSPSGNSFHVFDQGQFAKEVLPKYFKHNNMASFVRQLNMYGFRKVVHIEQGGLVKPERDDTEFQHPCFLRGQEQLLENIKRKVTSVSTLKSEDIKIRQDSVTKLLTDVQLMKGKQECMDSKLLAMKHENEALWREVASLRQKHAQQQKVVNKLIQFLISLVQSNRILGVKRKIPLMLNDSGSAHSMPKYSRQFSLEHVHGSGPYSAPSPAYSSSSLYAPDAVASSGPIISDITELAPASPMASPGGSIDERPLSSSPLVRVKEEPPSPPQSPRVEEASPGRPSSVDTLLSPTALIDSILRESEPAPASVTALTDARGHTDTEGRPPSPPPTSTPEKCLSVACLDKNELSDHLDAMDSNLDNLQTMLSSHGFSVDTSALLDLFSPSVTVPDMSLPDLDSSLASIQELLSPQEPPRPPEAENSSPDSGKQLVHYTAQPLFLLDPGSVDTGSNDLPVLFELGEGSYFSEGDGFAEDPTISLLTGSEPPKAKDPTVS
In short: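 After a 24 h incubation with test chemical, transfected HepG2 cells were harvested for RNA; reporter transcripts were measured by RT-PCR and capillary electrophoresis. Values reflect gain or loss of signal relative to DMSO.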

[10] = ATG_TAL_CIS: Attagene CIS-FACTORIAL HepG2 Assay for human TAL Basal Promoter (AID 2282966); settings: HepG2 Attagene cis-factorial TAL promoter reporter; actives raise or lower the signal;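 also: background control endpoint measuring basal TAL promoter reporter mRNA not a specific factor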
In short: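 Readout: reporter mRNA, fluorescence by CE. System: HepG2, transient multi-reporter transfection, endogenous TF activity. Exposure: 24 h. Analysis: bidirectional, DMSO-normalized; background control.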

[11] = ATG_VDRE_CIS: Attagene CIS-FACTORIAL HepG2 Assay for human Vitamin D Receptor Element (VDRE) (AID 2282968); settings: HepG2 VDRE cis-reporter transcription, actives raise or lower the signal
In short: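 Cell-based multiplexed reporter format in human liver HepG2 cells, 24 h post-dose. Fluorescence from capillary electrophoresis of reporter cDNA gives the signal, with DMSO as negative control and baseline.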

[12] = target: X-box-binding protein 1 (Homo sapiens) (UniProt P17861); experiment: ATG_Xbp1_CIS: Attagene CIS-FACTORIAL HepG2 Assay for human X-box Binding Protein 1 (XBP1) (AID 2282972); settings: HepG2 XBP1 cis-element reporter, Attagene multiplex; actives raise or lower the signal
Sequence of X-box-binding protein 1 (Homo sapiens) (P17861 whole entry, looked up): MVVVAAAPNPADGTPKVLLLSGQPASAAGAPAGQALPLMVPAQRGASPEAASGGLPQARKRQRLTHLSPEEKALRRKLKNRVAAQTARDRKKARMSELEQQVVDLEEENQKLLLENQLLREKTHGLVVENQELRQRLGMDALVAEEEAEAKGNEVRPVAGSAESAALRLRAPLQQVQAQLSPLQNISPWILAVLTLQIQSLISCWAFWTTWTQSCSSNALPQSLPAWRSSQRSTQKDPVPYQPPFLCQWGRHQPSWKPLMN
In short: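 After a 24-hour chemical exposure of HepG2 cells carrying cis-regulated reporters, reporter mRNA levels are assessed. Quantification uses RT-PCR, 6-FAM labelling and capillary electrophoresis. Gain- or loss-of-signal is fitted against DMSO.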

[13] = target: Transcriptional activator Myb (Homo sapiens) (UniProt P10242); experiment: ATG_Myb_CIS: Attagene CIS-FACTORIAL HepG2 Assay for human Myeloblastosis (Myb) Proto-Oncogene Transcription Factor (AID 2282986); settings: HepG2 Attagene CIS-FACTORIAL Myb reporter transcription; actives raise or lower the signal
Sequence of Transcriptional activator Myb (Homo sapiens) (P10242 whole entry, looked up): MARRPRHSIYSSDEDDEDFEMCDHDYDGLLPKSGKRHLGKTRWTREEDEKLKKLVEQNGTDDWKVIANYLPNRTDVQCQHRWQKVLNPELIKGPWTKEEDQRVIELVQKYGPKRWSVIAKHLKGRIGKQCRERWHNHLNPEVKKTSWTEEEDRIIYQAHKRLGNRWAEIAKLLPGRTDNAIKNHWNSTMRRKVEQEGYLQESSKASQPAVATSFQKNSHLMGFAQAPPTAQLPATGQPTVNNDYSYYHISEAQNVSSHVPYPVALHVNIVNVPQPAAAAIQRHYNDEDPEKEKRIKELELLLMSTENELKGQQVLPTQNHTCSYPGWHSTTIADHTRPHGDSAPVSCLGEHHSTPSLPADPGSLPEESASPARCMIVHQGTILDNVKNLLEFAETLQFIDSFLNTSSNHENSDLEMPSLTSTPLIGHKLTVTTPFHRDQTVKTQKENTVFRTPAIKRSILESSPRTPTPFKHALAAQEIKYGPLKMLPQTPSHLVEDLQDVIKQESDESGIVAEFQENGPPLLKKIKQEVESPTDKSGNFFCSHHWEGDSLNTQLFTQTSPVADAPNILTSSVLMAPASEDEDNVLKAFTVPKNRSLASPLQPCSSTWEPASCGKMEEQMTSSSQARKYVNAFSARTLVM
In short: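 Transiently transfected HepG2 cells carrying a multiplexed cis-promoter reporter set report endogenous Myb activity after 24 h compound exposure. Reporter mRNA is read by RT-PCR with capillary electrophoresis of fluorescent products, fitted bidirectionally against DMSO.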

[14] = target: Nuclear respiratory factor 1 (Homo sapiens) (UniProt Q16656); experiment: ATG_NRF1_CIS: Attagene CIS-FACTORIAL HepG2 Assay for human Nuclear Respiratory Factor 1 (NRF1) Orphan Gene (AID 2282987); settings: HepG2 NRF1 cis-element reporter, Attagene multiplex; actives raise or lower the signal
Sequence of Nuclear respiratory factor 1 (Homo sapiens) (Q16656 whole entry, looked up): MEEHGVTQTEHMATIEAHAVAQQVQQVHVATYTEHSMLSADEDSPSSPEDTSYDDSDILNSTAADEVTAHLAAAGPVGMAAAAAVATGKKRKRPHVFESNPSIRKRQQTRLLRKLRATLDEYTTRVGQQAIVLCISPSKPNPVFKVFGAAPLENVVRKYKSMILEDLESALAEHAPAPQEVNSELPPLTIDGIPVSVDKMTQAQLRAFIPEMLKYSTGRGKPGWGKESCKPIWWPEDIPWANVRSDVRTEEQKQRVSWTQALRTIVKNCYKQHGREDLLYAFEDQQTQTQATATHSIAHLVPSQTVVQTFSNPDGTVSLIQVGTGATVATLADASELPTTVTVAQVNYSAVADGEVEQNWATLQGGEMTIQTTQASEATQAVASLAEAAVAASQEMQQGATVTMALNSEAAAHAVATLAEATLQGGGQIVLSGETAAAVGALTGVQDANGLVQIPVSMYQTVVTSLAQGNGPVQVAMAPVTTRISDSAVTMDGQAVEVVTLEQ
In short: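 HepG2 cells transiently transfected with multiple cis-regulated reporter units, exposed 24 h. Reporter mRNAs measured by RT-PCR, fluorescent labelling, HpaI digestion and capillary electrophoresis; bidirectional fitting against DMSO.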

[15] = ATG_NFI_CIS: Attagene CIS-FACTORIAL HepG2 Assay for human Nuclear Factor I (NFI) (AID 2282989); settings: HepG2 cis-regulatory reporter, NFI response element transcription; actives raise or lower the signal
In short: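 After transient transfection of HepG2 with cis-promoter reporter constructs and 24 h dosing, RNA is reverse-transcribed, amplified, 6-FAM end-labelled and HpaI-digested before capillary analysis. Bidirectional curve fitting against DMSO.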

[16] = ATG_NRF2_ARE_CIS: Attagene CIS-FACTORIAL HepG2 Assay for human Nuclear Factor Erythroid 2 Related Factor 2 (NFR2) response to Antioxidant Response Elements (ARE) (AID 2282992); settings: HepG2 Attagene ARE/NRF2 reporter, transcription factor activity; actives raise or lower the signal
In short: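 Cis-factorial assay: transfected HepG2 reporter library, 24 h dosing, mRNA readout via RT-PCR/CE; DMSO-referenced bidirectional analysis.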

[17] = ATG_Oct_MLP_CIS: Attagene CIS-FACTORIAL HepG2 Assay for human Octamer-Binding Transcription Factor (Oct) (AID 2282993); settings: HepG2 Attagene cis-factorial Oct reporter, mRNA; actives raise or lower the signal
In short: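 Cells of the HepG2 line express promoter-controlled reporter sequences whose mRNA levels, after 24 h treatment, are measured by RT-PCR and capillary electrophoresis. Increases and decreases are scored relative to DMSO.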

[18] = target: Cellular tumor antigen p53 (Homo sapiens) (UniProt P04637); experiment: ATG_p53_CIS: Attagene CIS-FACTORIAL HepG2 Assay for human p53 Transcription Factor (AID 2282994); settings: HepG2 p53 cis-element reporter, Attagene mRNA; actives raise or lower the signal
Sequence of Cellular tumor antigen p53 (Homo sapiens) (P04637 whole entry, looked up): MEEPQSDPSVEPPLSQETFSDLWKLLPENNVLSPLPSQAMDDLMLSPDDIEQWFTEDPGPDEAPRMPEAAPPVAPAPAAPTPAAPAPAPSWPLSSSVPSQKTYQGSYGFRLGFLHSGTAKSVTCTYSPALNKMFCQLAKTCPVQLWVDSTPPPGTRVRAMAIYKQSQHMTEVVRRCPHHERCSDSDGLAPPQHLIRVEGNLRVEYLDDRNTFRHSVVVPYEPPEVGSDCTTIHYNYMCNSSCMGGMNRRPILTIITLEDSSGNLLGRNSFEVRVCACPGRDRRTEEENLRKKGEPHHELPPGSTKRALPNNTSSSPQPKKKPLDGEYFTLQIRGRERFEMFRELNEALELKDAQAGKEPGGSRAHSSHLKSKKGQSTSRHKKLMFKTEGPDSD
In short: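 Using HepG2 hepatoma cells carrying cis-acting multiplexed reporters, mRNA induction is detected after a 24 h exposure. Gain- and loss-of-signal responses are fitted relative to DMSO-treated cells.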

[19] = ATG_XTT_Cytotoxicity: Cytotoxicity Assessment in the Attagene TRANS-FACTORIAL HepG2 Assay (AID 2283584; active = hit-call score of the fitted dose curve at least 0.9, where 1 is the maximum)
In short: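 Transfect HepG2 with GAL4-UAS reporter units, dose compound, incubate 24 h, then measure viable cell number by XTT. Fit concentration response against DMSO baseline.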

[20] = ATG_AP_1_CIS: Attagene CIS-FACTORIAL HepG2 Assay for human Activator Protein 1 (AP-1) (AID 2282931); settings: HepG2 Attagene cis-factorial AP-1 reporter mRNA; actives raise or lower the signal
In short: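 HepG2 cells transiently transfected with cis-element-driven reporter transcription units, dosed for 24 hours. Reporter mRNA measured by RT-PCR, 6-FAM labelling, HpaI digestion and capillary electrophoresis. Bidirectional fitting against DMSO baseline.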

Measured: AC50

CSc1nc(N=[N+]=[N-])nc(NC(C)C)n1
active: [2] 52.8 µM | [16] 100 µM
not listed: [20]
inactive: all other assays above

COc1cc(OC)nc(Oc2cccc(Oc3nc(OC)cc(OC)n3)c2C(=O)O)n1
active: [3] 57.5 µM
not listed: [4] | [19] | [20]
inactive: all other assays above

Cc1ncc(C[n+]2csc(CCO)c2C)c(N)n1
not listed: [7] | [8] | [9] | [19] | [20]
inactive: all other assays above

CC(=O)C=Cc1ccccc1
active: [1] 100 µM | [2] 128 µM | [20] 133 µM | [6] 81.1 µM | [9] 152 µM | [11] 100 µM | [13] 128 µM | [17] 100 µM
not listed: [4] | [5] | [16] | [18]
inactive: all other assays above

CCNCC
not listed: [18]
inactive: all other assays above

CNC(=N[N+](=O)[O-])NCC1CCOC1 (stereo unspecified)
not listed: [5]
inactive: all other assays above

N#Cc1cc(I)c(O)c(I)c1
active: [11] 30.8 µM | [12] 33.6 µM | [16] 28.3 µM | [17] 39.3 µM
not listed: [4] | [6] | [7] | [20]
inactive: all other assays above
